The nature of test [1]: adipocyte viability effects, profiling panel, cell-based, 3T3-L1 adipocytes, calcein-AM fluorescence, 48 h, basal (AID 1163). As to conditions: 3T3-L1 adipocytes viability, higher = more signal.
A short description of test [2]: HepG2 cell viability effects, profiling panel, calcein-AM fluorescence, 48 h, basal (AID 1164). To be noted: higher = more signal.
Test [3] is described as follows: MM1S cell viability effects, profiling panel, calcein-AM fluorescence, 48 h, basal (AID 1165).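 Further: viability of MM1S multiple myeloma cells under basal unstimulated conditions.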 As to conditions: higher = more signal.
Test [4] in a line: basal RPMI8226 viability, no added stimulus, profiling panel, cell-based, calcein-AM fluorescence, 48 h, PK04 Diversity Set (AID 1166).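 Further: cells grown under basal conditions without added stimulus.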 As to conditions: RPMI8226 myeloma viability, higher = more signal.
Test [5] in a line: basal HepG2 mitochondrial membrane potential changes, profiling panel, cell-based, JC-1 fluorescence, 24 h, 100 nL compound (AID 1167). To be noted: higher = more signal.
Test [6] in a line: basal 3T3-L1 adipocyte mitochondrial potential changes, profiling panel, cell-based, JC-1 fluorescence, 3T3-L1 adipocytes, 24 h, 100 nL compound (AID 1168). As to conditions: JC-1 mitochondrial fluorescence, higher = more signal, called active from +8 up or from −8 down.
The nature of test [7]: basal RPMI8226 mitochondrial membrane potential changes, profiling panel, cell-based, JC-1 fluorescence, 24 h, 100 nL compound (AID 1169). To be noted: RPMI8226 myeloma, JC-1 mitochondrial potential fluorescence, higher = more signal.
Test [8] in a line: basal MM1S mitochondrial membrane potential changes, profiling panel, cell-based, JC-1 fluorescence, 24 h, 100 nL compound (AID 1170). As to conditions: higher = more signal.
The nature of test [9]: A549 lung cancer cell viability effects, profiling panel, resazurin fluorescence, 24 h, PK04 Diversity Set (AID 1171). As to conditions: higher = more signal, called active from +8 up or from −8 down. For orientation: Alamar Blue is a resazurin reagent that responds to reducing activity.
The nature of test [10]: HepG2 liver cancer cell viability effects, profiling panel, resazurin fluorescence, 24 h, PK04 Diversity Set (AID 1172). To be noted: higher = more signal.
Test [11] can be described thus: basal S. cerevisiae growth modulation, no modifier, primary screen, OD600, strain BY4716, 24 h, basal condition (AID 1173). As to conditions: OD600, 24 h, higher = more signal, called active from +8 up or from −8 down.
Test [12] in a line: MM1S myeloma cell viability, profiling panel, resazurin fluorescence, basal, 24 h, PK04 Diversity Set (AID 1174). To be noted: higher = more signal, called active from +8 up or from −8 down.
Test [13] deals with Dihydroorotate dehydrogenase (quinone), mitochondrial (Plasmodium falciparum (isolate 3D7)) (UniProt Q08210). Briefly: PfDHODH enzyme inhibitors, primary screen, biochemical, C-terminal His tag, absorbance 600 nm (AID 1175).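 Further: recombinant parasite enzyme with a five histidine tag at its C terminus.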 To be noted: DCIP absorbance 600 nm, higher = more signal, called active from +8 up or from −8 down.
Dihydroorotate dehydrogenase (quinone), mitochondrial (Plasmodium falciparum (isolate 3D7)), sequence (Q08210 whole entry, looked up): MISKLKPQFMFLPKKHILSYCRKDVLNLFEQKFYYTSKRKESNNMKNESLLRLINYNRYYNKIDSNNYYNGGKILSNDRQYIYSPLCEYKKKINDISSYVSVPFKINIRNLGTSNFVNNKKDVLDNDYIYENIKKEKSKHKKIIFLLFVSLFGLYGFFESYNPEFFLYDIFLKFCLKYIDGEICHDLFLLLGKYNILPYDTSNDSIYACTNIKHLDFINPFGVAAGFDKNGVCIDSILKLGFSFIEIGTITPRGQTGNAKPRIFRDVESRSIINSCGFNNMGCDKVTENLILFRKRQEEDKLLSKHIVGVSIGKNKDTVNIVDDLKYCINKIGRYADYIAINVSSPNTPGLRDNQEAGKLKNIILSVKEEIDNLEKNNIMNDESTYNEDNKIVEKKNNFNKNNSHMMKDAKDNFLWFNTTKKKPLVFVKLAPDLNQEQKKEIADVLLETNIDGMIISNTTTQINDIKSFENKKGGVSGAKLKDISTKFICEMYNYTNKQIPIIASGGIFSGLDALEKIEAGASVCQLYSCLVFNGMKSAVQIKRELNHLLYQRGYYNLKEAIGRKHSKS
A short description of test [14]: S. cerevisiae RM11-1a growth modifiers, primary screen, strain RM11-1a, OD600, basal, 24 h (AID 1177).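 Further: cultures grown under basal conditions with no added stressor.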 To be noted: OD600, 24 h, higher = more signal, called active from +8 up or from −8 down.
A short description of test [15]: E. coli acrAB mutant growth effects, primary screen, E. coli filamentation inducers, strain DRC39, OD650, 24 h (AID 1178).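 Further: growth measured as culture turbidity by optical density at 650 nm.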 To be noted: higher = more signal, called active from +8 up or from −8 down.
A short description of test [16]: E. coli acrAB mutant growth effects, primary screen, E. coli filamentation inducers, strain DRC39, OD650, 48 h (AID 1179).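 Further: screen aims at cell division blockers that make cells filament.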 To be noted: E. coli DRC39 delta-acrAB growth, higher = more signal, called active from +8 up or from −8 down.
Test [17] is described as follows: RPMI8226 myeloma cell viability, profiling panel, resazurin fluorescence, basal, 24 h, PK04 Diversity Set (AID 1180).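 Further: RPMI8826 multiple myeloma cell line at 5000 cells per well.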 To be noted: higher = more signal.
Test [18] concerns the target E3 ubiquitin-protein ligase XIAP (Homo sapiens) (UniProt P98170). Briefly: XIAP binders, primary screen, biophysical, small-molecule microarray, fluorescence 635 nm (AID 1181).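 Further: score merges 667 nm emission and signal to noise over triplicate slides.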 As to conditions: small-molecule microarray binding, higher = more signal.
Test [19] concerns XIP peptide (Xip251-270) binding. Briefly: small-molecule binders of XIP peptide, primary screen, biochemical, small-molecule microarray, fluorescence 635/667 nm, 0.1 µg/mL protein (AID 1182). To be noted: fluorescent protein binding, 635 nm, higher = more signal, called active from +8 up or from −8 down.
The test system of the next test is XIP peptide (Xip251-270). The test is described as follows: small-molecule binders of XIP peptide, primary screen, biochemical, small-molecule microarray, fluorescence 635/667 nm, 0.5 µg/mL protein (AID 1183). To be noted: small-molecule microarray binding, fluorescence 635 nm; higher = more signal.

The source of these data is PubChem BioAssay.

Calls of active or inactive are those of the source.

E3 ubiquitin-protein ligase XIAP (Homo sapiens), sequence (P98170 whole entry, looked up): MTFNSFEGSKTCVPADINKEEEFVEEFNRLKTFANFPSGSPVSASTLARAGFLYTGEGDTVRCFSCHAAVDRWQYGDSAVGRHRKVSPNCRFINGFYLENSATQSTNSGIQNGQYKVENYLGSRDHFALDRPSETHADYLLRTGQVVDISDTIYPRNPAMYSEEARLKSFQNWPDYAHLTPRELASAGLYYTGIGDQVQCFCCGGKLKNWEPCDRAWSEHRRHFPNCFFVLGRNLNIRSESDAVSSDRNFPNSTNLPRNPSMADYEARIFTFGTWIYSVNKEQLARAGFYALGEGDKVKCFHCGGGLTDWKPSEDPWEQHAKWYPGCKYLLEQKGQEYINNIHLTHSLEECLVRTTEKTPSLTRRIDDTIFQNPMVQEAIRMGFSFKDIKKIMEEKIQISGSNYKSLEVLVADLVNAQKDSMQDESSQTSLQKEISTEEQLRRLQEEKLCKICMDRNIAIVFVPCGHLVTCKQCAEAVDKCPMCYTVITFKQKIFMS

Take `COC(=O)C(CC#Cc1ccc2c(c1)[C@]1(C(=O)N2)[C@H](c2ccccc2OCCO)N2[C@H](c3ccccc3)[C@H](c3ccccc3)OC(=O)[C@H]2[C@@H]1C(=O)N1CCCCCCC1)C(=O)OC`: the z-score in test [1] was 1.89; in test [2], -0.0172; in test [3] it was 0.578; in [4], -0.576; in test [5], 0.87; in test [6], -0.239 (inactive). For the same molecule, the z-score in [7] was -0.395; in [8] it was -1.32; in test [9], 1.9 (inactive); in [10], 0.0437; in test [11], 1.31 (inactive); in test [12] it was 1.19 (inactive). In addition, the z-score in test [14] is 1.23 (inactive); in test [15], 0.723 (inactive); in [16], -0.34 (inactive); in test [17], 1.17. Further, the composite z-score in test [13] was -2.8 (inactive); in test [18], 1.72; in test [19], 6.51 (inactive); with XIP peptide (Xip251-270), 0.937.

For `Cc1ccc(N2C(=O)c3ccccc3[C@](C)(C(=O)NC3CC3)[C@@H]2c2ccc(CO)cc2)nc1`, the z-score is 0.995 in test [1]; 0.0786 in test [2]; 0.47 in [3]; 0.442 in [4]; 0.587 in [5]; -0.73 (inactive) in [6]. Besides, the z-score in test [7] was 0.36; in [8], 0.259; in test [9] it was 1.1 (inactive); in test [10], 0.403; in [11] it was -1.76 (inactive); in test [12] it was 1.55 (inactive). Moreover, the z-score in [14] was -0.224 (inactive); in test [15] it was 0.256 (inactive); in test [16], 0.143 (inactive); in test [17] it was 1.51. In addition, the composite z-score in [13] was 0.0264 (inactive); in test [18] it was 0.0253; in test [19], -0.485 (inactive); with XIP peptide (Xip251-270), -0.777.

In the case of `COC(=O)C(CC#Cc1ccc2c(c1)[C@]1(C(=O)N2)[C@H](C(=O)O)[C@H]2C(=O)O[C@H](c3ccccc3)[C@H](c3ccccc3)N2[C@@H]1c1ccc(OCCO)cc1)C(=O)OC`, the z-score in [1] is 0.313; in test [2], 1.27; in test [3] it was -2.5; in test [4], -3.54; in test [5], -0.532; in [6], 0.587 (inactive). Also, the z-score in [7] is -0.746; in test [8], 0.171; in [9], 0.7 (inactive); in test [10], 0.821; in test [11] it was -0.842 (inactive); in test [12], 1.22 (inactive). The z-score was 0.338 (inactive) in test [14], 1.6 (inactive) in test [15], 1.72 (inactive) in test [16] and -2.37 in [17]. For the same molecule, the composite z-score was -15.4 (active) in test [13], -0.207 in test [18], 1.68 (inactive) in test [19] and 0.836 in the test on XIP peptide (Xip251-270).

`CCCNC(=O)[C@@]1(Sc2ccc(C)cc2)CC(=O)N(Cc2cc(C(F)(F)F)cc(C(F)(F)F)c2)[C@@H]1c1ccc(CO)cc1I`: the z-score in test [1] is 0.66; in test [2] it was 1.28; in [3], -2.53; in test [4], -1.3; in test [5] it was 0.848; in [6], 1.18 (inactive). The z-score in test [7] was -0.649; in test [8], -1.24; in test [9], 0.0086 (inactive); in test [10] it was 1.05; in [11] it was -5.79 (inactive); in test [12] it was -1.68 (inactive). Besides, the z-score in [14] was -5 (inactive); in [15] it was 0.961 (inactive); in test [16], 1.4 (inactive); in [17], -1.55. Further, the composite z-score in [13] is -0.684 (inactive); in test [18], -0.0925; in [19], 0.459 (inactive); in the test with XIP peptide (Xip251-270), 0.816.

Consider `CC(C)(C)OC(=O)CC[C@]1(C(=O)NCc2ccccc2)N=C(c2ccc(OCCCO)cc2)O[C@H]1c1ccccc1N=[N+]=[N-]`, for which the z-score is 2.99 in test [1]; -0.957 in test [2]; -0.369 in test [3]; -1.52 in [4]; 2.24 in test [5]; 2.6 (inactive) in test [6]. Further, the z-score is -0.578 in test [7]; -0.669 in [8]; -0.413 (inactive) in test [9]; 0.384 in [10]; 0 (inactive) in test [11]; -0.439 (inactive) in [12]. The z-score is 0.892 (inactive) in [14], 3.14 (inactive) in test [15], 1.08 (inactive) in test [16] and -0.2 in test [17]. Further, the composite z-score in test [13] was 1.18 (inactive); in test [18], -0.0095; in test [19] it was 0.735 (inactive); in the test on XIP peptide (Xip251-270), 0.725.

For `COc1ccc(CCNC(=O)[C@@]2(Sc3ccc(C)cc3)CC(=O)N(Cc3ccccc3)[C@@H]2c2ccc(CO)cc2I)cc1`, the z-score in test [1] is 1.14; in test [2], -0.46; in [3], -1.78; in test [4], -2.05; in test [5], 1.17; in [6] it was 0.0695 (inactive). Besides, the z-score in [7] is -0.861; in [8], -1.3; in test [9], 1.28 (inactive); in [10], 0.278; in test [11] it was -1.92 (inactive); in test [12] it was -2.26 (inactive). The z-score in test [14] was 0.893 (inactive); in test [15] it was 0.361 (inactive); in test [16], -0.0855 (inactive); in [17], -1.5. For the same molecule, the composite z-score in test [13] is 0.341 (inactive); in test [18], 0.0623; in [19], -0.281 (inactive); in the test with XIP peptide (Xip251-270) it was -0.0462.

For `C=C(C1=CCN(S(=O)(=O)c2ccc(C)cc2)C1)[C@@H](OC(C)=O)[C@@H]1CCCN1S(=O)(=O)c1ccccc1[N+](=O)[O-]`, the z-score was 1.9 in test [1]; -3.37 in test [2]; -3.21 in test [3]; -4.14 in test [4]; 1.04 in test [5]; 0.496 (inactive) in test [6]. Moreover, the z-score in test [7] was -1.21; in test [8] it was -2.86; in [9], 0.0974 (inactive); in test [10], 0.174; in [11] it was -0.372 (inactive); in test [12] it was -7.03 (inactive). Moreover, the z-score was 1.39 (inactive) in [14], 2.93 (inactive) in test [15], 1.38 (inactive) in [16] and -4.54 in test [17]. Besides, the composite z-score in test [13] is 1 (inactive); in test [18] it was -0.301; in test [19] it was 0.698 (inactive); with XIP peptide (Xip251-270), -0.737.

Turning to `CC(C)(C)OC(=O)CC[C@]1(C(=O)NCc2ccccc2)COC(c2ccc(OCCCO)cc2)=N1`, the z-score is 0.978 in test [1]; -0.346 in [2]; 0.614 in test [3]; 0.554 in test [4]; -0.0474 in test [5]; 0.186 (inactive) in test [6]. Also, the z-score in [7] was -0.291; in test [8], 0.931; in test [9] it was 1.72 (inactive); in test [10] it was 0.931; in test [11], -1.67 (inactive); in test [12], 1.65 (inactive). Moreover, the z-score in [14] is -1.23 (inactive); in test [15], 1.38 (inactive); in [16], 0.233 (inactive); in [17], 1.57. The composite z-score in test [13] was -1.28 (inactive); in [18] it was 0.141; in test [19] it was 1.45 (inactive); with XIP peptide (Xip251-270), 0.0144.

In the case of `C#CCN1C(C(=O)OCC)OC[C@H]1c1ccccc1` (stereo not given in full), the z-score in test [1] was 0.714; in test [2], -0.0851; in test [3], 0.712; in test [4] it was -0.181; in test [5], 1.06; in test [6], 0.842 (inactive). The z-score in [7] is 0.297; in test [8], -0.316; in test [9], -0.282 (inactive); in test [10], 0.513; in test [11] it was -6.25 (inactive); in test [12] it was 1.49 (inactive). The z-score was -2.24 (inactive) in test [14], 2.47 (inactive) in [15], 0.724 (inactive) in test [16] and 0.0912 in test [17]. The composite z-score in [13] was 0.253 (inactive); in [18], -0.227; in test [19], -0.0319 (inactive); with XIP peptide (Xip251-270), -0.258.
